Rows were chosen to be rich in hits. Some 2.2% of all compounds tested hit in one or more screens of this group.
PAX8 inh HTS: PAX8 transcriptional activity inhibition; hit rate 1.2% among 360,000; AID 652154; inhibition, % at 12.6 µM; RMG-I TPO-luciferase reporter, SteadyGlo, 24 h;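 active means mean replicate inhibition at least 60% with every replicate also reaching 60%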;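 further: luciferase light reporting Pax8 driven TPO promoter activity; plate controls were median of neutral control wells for no effect and mitoxantrone controls for full effect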
LGR2 antag: Drosophila LGR2 receptor signaling inhibition | HEK293 LGR2, CRE-luciferase, bursicon-stimulated, 4 h | inhibition, % at 9.99 µM | hit rate 0.35% among 380,000;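 active means drop in luminescence signal, shown as inhibition above about 50% in the replicate tests, limit read from the data, passing the limit was not always enough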;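 further: agonist challenge used bursicon conditioned medium at about half maximal strength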
MITF TRPM1 inh: reduces MITF-dependent TRPM1 promoter luciferase signal; inhibition, % at 12.5 µM; SK-MEL-5 TRPM1 promoter luciferase, 24 h; AID 488899; hit rate 0.83% among 330,000;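 active means mean inhibition across replicates of 60% or more, whatever share of single replicates reaches that level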
LMP1 NFkB inh: inhibitors of Epstein-Barr LMP1-induced NF-kappaB reporter; hit rate 0.69% among 350,000; AID 504558; LMP1-induced NF-kappaB luciferase reporter cells, luminescence; inhibition, % at 12.5 µM; in the data active means inhibition above about 41%;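 further: 0% = neutral control wells and 100% = reference inhibitor control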
PGC1a acetyl inh: modulators of PGC1a acetylation; U2OS PGC1a acetylation, AlphaScreen anti-acetyl-lysine; with virally co-expressed GCN5 acetyltransferase; AID 651687; inhibition, % at 15.6 µM; hit rate 0.17% among 350,000;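 active means every replicate shows inhibition of at least 40%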;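 further: 0% = neutral control wells and 100% = positive control wells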
EWS-Fli block: inhibitors of EWS/Fli oncoprotein transcriptional activity; A673 NR0B1-luciferase reporter, viability-normalised; hit rate 0.67% among 350,000; AID 651661; inhibition, % at 12.6 µM;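 active means mean inhibition of at least 50% after viability correction, with every replicate also passing that limit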;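 further: firefly luciferase signal divided by Alamar Blue viability fluorescence both relative to DMSO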
* marks the source's active call; other numbers are inactive results; . = not tested or not shown.

SMILES	PAX8 inh HTS	LGR2 antag	MITF TRPM1 inh	LMP1 NFkB inh	PGC1a acetyl inh	EWS-Fli block
COc1ccccc1C#Cc1ccc([C@@H]2[C@@H](C#N)N(C(=O)C3CCCCC3)[C@H]2CO)cc1	88.7*	.	.	.	-9.6	0.0
CC(C)C1C(=O)N(Cc2cn(CCC3OCCCO3)nn2)CCS(=O)(=O)N1Cc1ccc(-c2ccc(Cl)nc2)cc1 (configuration not stated)	73.8*	-17.0	.	-1.8	.	-26.8
CCN(CC)CCCNC1=C(Cl)C(=O)c2ccccc2C1=O	69.9*	77.2*	110.2*	5.0	17.6	65.3*
CCN1CCN(Cc2c(O)ccc3c2O/C(=C\C=C\c2ccccc2)C3=O)CC1	49.9	5.6	57.1	-28.1	.	8.6
C[C@H](CO)N1C[C@H](C)[C@@H](CN(C)C(=O)C2CCC2)Oc2cc(C3=CCCC3)ccc2S1(=O)=O	.	18.1	.	.	2.1	7.1
CC(C)C(=O)NC(c1cccc([N+](=O)[O-])c1)c1c(O)ccc2ccccc12 (configuration not stated)	-20.7	-18.4	-33.4	-22.8	-1.6	-24.4
O=C(COc1ccccc1)NNc1nc2c(F)cc(F)cc2s1	21.8	16.0	0.3	4.0	.	-1.9
COc1ccc(S(=O)(=O)Nc2ccc(O)c3ccccc23)cc1	.	.	68.7*	-7.6	-8.1	.
COc1cc(OC)c2c(-c3cccc(-c4ccc(OC)c(F)c4)c3)cc(=O)oc2c1	89.2*	-27.4	52.9	-10.9	.	38.9
CCCOc1ccc(/C=N/NC(=O)CSCc2ccc([N+](=O)[O-])cc2)cc1OCC	83.5*	-7.1	-11.1	-5.7	.	-9.2
CCCNC(=O)C[C@@H]1CC[C@H]2[C@@H](COc3ccc(NC(=O)c4ccc5c(c4)OCO5)cc3C(=O)N2C)O1	-25.5	14.4	.	.	6.3	-0.7
C[C@@H](NC(=O)C[C@@H]1C=C[C@H](NC(=O)C2CC2)[C@@H](CO)O1)c1ccccc1	-5.5	1.4	.	.	5.2	-3.8
CN(C)CC#Cc1cccc(-c2nc(C(=O)NCCCN3CCOCC3)cc3c2[C@H](CCO)N(S(=O)C(C)(C)C)C3)c1 (some centres not stated)	1.7	.	.	.	.	0.1
CC(C)CCCCCCNC(=S)Nc1ccc(S(=O)(=O)N2CCOCC2)cc1	58.9	50.6*	0.5	-7.1	-2.7	12.6
COCC(=O)N1CCC2(CC1)CN(Cc1cccc(Cl)c1)[C@@H](CO)c1[nH]c3cc(OC)ccc3c12	.	-13.8	.	.	9.9	0.7
C[C@@H]1CN([C@H](C)CO)C(=O)c2cccc(NC(=O)c3nc4ccccc4s3)c2O[C@H]1CN(C)Cc1ccc(C(=O)Nc2ccccc2N)cc1	.	2.9	.	.	-13.2	-5.5
CN(C)C(=O)C[C@H]1C=C[C@@H](NC(=O)C2CCOCC2)[C@@H](CO)O1	.	-3.0	.	.	.	-1.3
COc1ccc(C(=O)N/C(=C\c2ccco2)C(=O)OCc2ccco2)cc1	5.8	-1.2	-5.7	7.2	-2.8	5.3
CCCC#Cc1ccc([C@H]2[C@@H](CO)N(C(C)=O)[C@H]2CNC(=O)C2CCCC2)cc1	.	-3.0	.	.	.	.
CCc1ccc(Nc2n[n+](-c3ccccc3)c(-c3ccc(OCc4ccccc4)cc3)s2)cc1	8.4	-29.9	8.5	3.4	-7.1	5.7
Cn1cnc([N+](=O)[O-])c1S(=O)(=O)Nc1ccccc1	0.2	8.0	8.5	4.8	19.5	-24.6
C[C@@H]1CCCCO[C@H](CN(C)C)[C@H](C)CN([C@H](C)CO)C(=O)c2cc(NC(=O)Nc3cccc4ccccc34)ccc2O1	84.0*	-3.9	.	.	-8.7	-5.9
